Laboratory results taken from PubChem BioAssay (NCI).
Compounds without any hit were thinned out: in the full panel of roughly 83,000, 20% have a hit.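 Results are percent growth after 48 hours of single-concentration exposure. 100 means growth as in untreated cells, lower positive values show inhibition; negative values down to -100 show cell death.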 Values without a mark were called inactive. Activity calls are given as the source filed them. How the source made its calls: active means growth percent below 10; inactive means the rest.

The compounds below were run on HL-60(TB) leukemia (assay: NCI-60 one-dose screen, 48 h (100 = growth as untreated, 0 = no growth, -100 = all killed)). Conditions: 10 µM unless noted.

Structure (SMILES) | growth
COc1cc2c(cc1OC(C)=O)C(=O)CCCC2 | 143%
Nc1c(C(=O)Nc2ccccc2F)sc2nc3c(cc12)CCCC3 | 15.5%
Cc1ccc(NC(=O)/C=C/c2ccccc2)c(C(N)=O)c1 | -25.5% (active)
